Inconclusive results are not listed. Calls of active or inactive are those of the source. Calls come from the whole dose curve; as a rule, active = well fitted cell-killing curve with a large enough effect; inconclusive = small, poorly fitted or top-dose-only effect, or effect the other way; inactive = no such curve, though single readings can be large or run the other way.
Assay: Viability qHTS for spleen associated tyrosine kinase inhibitor (SYKi) drug resistant MV4-11 cells (AID 1963824); note: nearly all actives have a fitted effect of over 35% in size
Conditions: SYKi-resistant MV4-11 viability, CellTiter-Glo, 72 h; series mostly up to 45 µM
In short: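 CellTiter-Glo luminescence, read 10 min after reagent addition, reports viability after a 72 hr compound exposure. Cells are an MV4-11 line made resistant to SYK inhibition, seeded at 500 per well onto compound-containing plates.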
Potency is the fitted concentration of half-maximal effect.

| Structure (SMILES) | Potency | viability, % of control |
| --- | --- | --- |
| COc1ncc(Nc2ncc([C@@H](C)N3CCN(S(C)(=O)=O)CC3)cc2-c2nc(C)nc(N)n2)cc1F | inactive | – |
| O=S(c1cc(Cl)cc(Cl)c1O)c1cc(Cl)cc(Cl)c1O | inactive | – |
| C[C@@H]1O[C@@H](O[C@H]2[C@H](O)[C@@H](C(=O)O)O[C@@H](O[C@H]3CC[C@@]4(C)C(CC[C@]5(C)C4CC=C4C6CC(C)(C)CC[C@]6(C(=O)O)CC[C@]45C)C3(C)C)[C@@H]2O[C@@H]2OC[C@@H](O)[C@H](O)[C@H]2O)[C@H](O)[C@H](O)[C@H]1O (stereo partly drawn) | – | 92.4% [at 9.25 µM] (inactive) |
| COc1c(C)c2c(c(O)c1C/C=C(\C)CC/C=C(\C)CCC(=O)O)C(=O)OC2 | inactive | – |
| CC(=O)OC1CC(=O)C2(C)C3CC4=C(OC(C)CC4=O)OC3(C)CCC2C1(C)C (stereo not drawn) | inactive | – |
| Cc1cc2c(F)c(Oc3ncnn4cc(OCC(C)O)c(C)c34)ccc2[nH]1 (stereo not drawn) | 8.2 µM (active) | – |
| COc1cc(OCc2cccc(-c3ccccc3)c2C)cc(OC)c1CN1CCCC[C@H]1C(=O)O | 8.33 µM (active) | – |
| CC12CCC3c4ccc(OC5OC(C(=O)O)C(O)C(O)C5O)cc4CCC3C1CCC2O (stereo not drawn) | inactive | – |
| CNc1cc2[nH]c(=O)n(-c3ccc(NC(=O)NS(=O)(=O)c4ccc(Cl)s4)cc3)c(=O)c2cc1F | inactive | – |
| CC1CCC2C(C)(C)C(O)CCC2(C)C12Cc1c(O)cc3c(c1O2)CN(C(CCC(N)=O)C(=O)O)C3=O (stereo not drawn) | inactive | – |
| COC(=O)c1ccc2c(c1)[nH]c1ncnc(NCCCN3CCCCC3)c12 | 9.2 µM (active) | – |
| O=c1cc(-c2ccccc2)oc2ccc(O)cc12 | 14.6 µM (active) | – |
| CC1=CC2C(CC1OC1OC(CO)C(O)C(O)C1O)C(C)CC(=O)C2C(C)C (stereo not drawn) | inactive | – |
| CCCCCC1CC1CC1CC1CCCCCCCC(=O)O (stereo not drawn) | inactive | – |
| COc1ccc([C@H]2CNC(=O)C2)cc1OC1CCCC1 | inactive | – |
| C[C@H](NC(c1cccc(C[P+](=O)O)c1)[C@H](C)O)c1ccc(Cl)c(Cl)c1 (stereo partly drawn) | inactive | – |
| CC(=O)OC1CC(C)C2(CCC3(CC(=O)OC3O)O2)C2(C)CCCC(C)(C)C12 (stereo not drawn) | 10 µM (active) | – |

| Structure (SMILES) | Potency | viability, % of control |
| --- | --- | --- |
| CC(C)Oc1ccc(-c2cnc3c(-c4ccnc5ccccc45)cnn3c2)cc1 | 4.11 µM (active) | – |
| C[C@@H]1O[C@@H](O[C@H]2CC[C@@]3(C)C(CC[C@]4(C)C3CC=C3[C@@H]5CC(C)(C)CC[C@]5(C(=O)O[C@@H]5O[C@H](CO)[C@@H](O)[C@H](O)[C@H]5O)CC[C@]34C)[C@]2(C)CO)[C@H](O)[C@H](O[C@@H]2O[C@H](CO)[C@@H](O)[C@H](O)[C@H]2O)[C@H]1O (stereo partly drawn) | 3.9 µM (active) | – |
| Cc1cc(-c2nc(C(=O)Nc3cn(C4CCOCC4)nc3C(N)=O)co2)ccn1 | 0.146 µM (active) | – |
| C=CC(=O)N[C@H]1CCOC[C@H]1Nc1ncc2cc(-c3c(Cl)c(OC)cc(OC)c3Cl)ccc2n1 | 20.9 µM (active) | – |
| CCNCCS(=O)(=O)NC[C@@]1(c2ccccc2)SC(NC(=O)C(C)(C)C)=NN1C(=O)C(C)(C)C | 0.003 µM (active) | – |
| C/C(=C\CCC(C)CCO)C(=O)OC[C@H]1O[C@@H](O[C@@H]2OC=C(C(=O)O)[C@H]3CC[C@](C)(O)[C@@H]23)C(O)[C@@H](O)C1O (stereo partly drawn) | inactive | – |
| CC(C)C[C@@H]1NC(=O)[C@@H]2C[C@@]34C[C@@H]5[C@@]6(C)CCCC(C)(C)C6CC[C@@]5(C)N(c5ccccc53)[C@H]4N2C1=O (stereo partly drawn) | 0.448 µM (active) | – |
| CN(C)CC1CCn2cc(c3ccccc32)C2=C(C(=O)NC2=O)c2cn(c3ccccc23)CCO1 (stereo not drawn) | 0.411 µM (active) | – |
| Cc1ccc(S(=O)(=O)Nc2ccccc2N2CCCCC2)s1 | 18.4 µM (active) | – |
| COc1ccc(CCc2nc3cc(-c4c(C)noc4C)ccc3n2C[C@H](C)N2CCOCC2)cc1Cl | 5.8 µM (active) | – |
| N#Cc1cnc2cnc(NCc3cccnc3)cc2c1Nc1ccc(F)c(Cl)c1 | 3.66 µM (active) | – |
| CN1CC[C@@H](c2c(O)cc(O)c3c(=O)cc(-c4ccc(C(F)(F)F)cc4Cl)oc23)[C@@H]1CO | 18.4 µM (active) | – |
| CC(C)(C)c1ccc(S(=O)(=O)Nc2ccc(Cl)cc2C(=O)c2cc[n+]([O-])cc2)cc1 | 20.6 µM (active) | – |
| CC1CC(O)C2(C)C(C(=O)O)=CCCC2C1(C)CCc1ccoc1 (stereo not drawn) | inactive | – |
| CN1CCc2cc(Cl)c(O)cc2[C@@H](c2cccc3c2OCC3)C1 | 11.6 µM (active) | – |
| CC(O)/C=C/C1(O)C2(C)COC1(C)CC(O)C2 (stereo not drawn) | inactive | – |

Reference: PubChem BioAssay (NCATS)
